In the library only some 1.3% were active in any assay of this set; here they are far more common.
ZTA counter: counter-screen for EBNA-1 inhibitors: inhibitors of Epstein-Barr virus ZTA; ZTA-DNA binding, fluorescence polarization; inhibition, % at 11 µM; hit rate 0.15% among 320,000; in the data active = inhibition above about 33%
Target sequence (P03206 whole entry, looked up): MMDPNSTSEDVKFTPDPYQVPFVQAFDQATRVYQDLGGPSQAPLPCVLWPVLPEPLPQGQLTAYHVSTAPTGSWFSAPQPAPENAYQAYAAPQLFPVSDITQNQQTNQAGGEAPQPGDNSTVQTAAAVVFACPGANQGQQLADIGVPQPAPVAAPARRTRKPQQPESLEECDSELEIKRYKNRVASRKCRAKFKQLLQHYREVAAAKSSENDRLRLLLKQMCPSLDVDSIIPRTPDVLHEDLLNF
EBNA-1 inh: EBNA-1 DNA-binding inhibitors, primary screen, biochemical, fluorescence polarization. inhibition, % at 14.8 µM. hit rate 0.34% among 300,000. AID 1950, 2009; in the data active = inhibition above about 28%
LYPLA1 counter: LYPLA1 inhibitors, primary screen, counter-screen for PME1 inhibitor project, biochemical, fluorescence polarization, FP-Rh probe ABPP; Acyl-protein thioesterase 1 (Homo sapiens), O75608; recombinant LYPLA1; inhibition, % at 5.9 µM; hit rate 0.16% among 320,000; AID 2174, 2009;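 active = inhibition above the mean of all tested compounds plus 3 SD, set per campaign, cut at about 14% in these data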;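 also: inhibitors block serine hydrolase probe labeling of LYPLA1 so polarization falls; 0% = enzyme with DMSO and 100% = wells lacking LYPLA1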
PREPL inhibitor: PREPL enzyme inhibitors, primary screen, biochemical, fluorescence polarization; AID 2751, 2010; Prolyl endopeptidase-like (Homo sapiens), Q4J6C6; hit rate 0.68% among 320,000; inhibition, % at 5.96 µM; recombinant PREPL, fluorescence polarization activity-based probe; in the data active = inhibition above about 43%;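 also: 0% = enzyme with DMSO and 100% = wells lacking enzyme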
LYPLA2 counter: LYPLA2 inhibitors, primary screen, counter-screen for PME1 inhibitor project, biochemical, fluorescence polarization, FP-Rh probe ABPP | Acyl-protein thioesterase 2 (Homo sapiens), O95372 | recombinant LYPLA2 | inhibition, % at 5.9 µM | hit rate 0.38% among 320,000 | AID 2177, 2009;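 active = inhibition above the screen-wide mean plus 3 SD, limit set per campaign, cut at about 26% in these data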;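 also: 0% = LYPLA2 with DMSO and 100% = wells lacking LYPLA2 enzyme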
Target sequence (O95372 whole entry, looked up): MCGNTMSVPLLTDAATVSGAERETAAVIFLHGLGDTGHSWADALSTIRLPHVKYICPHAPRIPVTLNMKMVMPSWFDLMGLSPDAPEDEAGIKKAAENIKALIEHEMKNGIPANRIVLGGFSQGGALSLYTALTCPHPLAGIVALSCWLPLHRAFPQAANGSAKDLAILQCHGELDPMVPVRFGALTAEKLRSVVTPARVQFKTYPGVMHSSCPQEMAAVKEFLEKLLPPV
* = called active by the depositor; . = not tested or not shown; + = active, no number.

SMILES	ZTA counter	EBNA-1 inh	LYPLA1 counter	PREPL inhibitor	LYPLA2 counter
N#CCC(=O)N/N=C\c1ccccc1OC/C=C/c1ccccc1	-18	-14	-9	8	19
CC1=NN(c2ccccc2)C(=O)C1C=Nc1ccc(N(C)C)cc1 (stereo not drawn)	+	82*	2	18	1
OC(CNC1CCCC1)COc1ccc(Cl)cc1 (stereo not drawn)	-10	-5	1	-7	7
CN(C)c1ccc(C=Nc2ccc(N(C)C)cc2)cc1	+	+	-5	38	-1
Cc1cccc(Oc2cc(N)cc([N+](=O)[O-])c2)c1	7	-6	3	8	31*
CC(NC(=O)COC(=O)c1ccccc1F)C1CC2CCC1C2 (stereo not drawn)	.	.	.	10	.
COc1ccc(-c2csc(Cc3nnc(N4CCOCC4)n3-c3ccccc3)n2)cc1	-10	0	-3	51*	3
COc1ccc(-c2nnc3ccc(SCC(=O)NCc4ccco4)nn23)cc1OC	-15	-13	0	7	6
CCOc1c(C)cnc2c1c(=O)n(Cc1ccccc1F)c(=O)n2C	-24	-10	3	10	7
CCOC(=O)c1c(C)oc2c1C(=O)c1ccccc1C2=O	-7	-2	1	15	4
c1ccc(-n2cnc3cc(NCc4ccccn4)ccc32)cc1	-4	1	3	55*	2
C#CCOCCOCCOCCNc1nc(N2CCN(C(=O)CCCCCCCCCCNC(=O)[C@H]([C@@H](C)CC)n3cc(CCCCN=C(N)N)nn3)CC2)nc(N2CCN(C(=O)CCCCCCCCCCNC(=O)[C@H](CCCN=C(N)N)n3cc(C[C@@H](C)CC)nn3)CC2)n1	137*	2	2	69*	7
CC1(C)NC(=O)N(CC(=O)OCC(=O)c2ccc(F)cc2)C1=O	1	102*	0	0	4
O=C(NCc1ccc(Cl)cc1)c1ccccc1CCc1ccccc1	-11	31*	-3	-61	-3
CCOC(=O)C(=CNc1nc(-c2ccc3ccccc3c2)cs1)C(=O)OCC	12	10	-8	12	-11
C=CCOc1c(Cl)cc(CNc2ccc(N(C)C)cc2)cc1OC	+	+	-3	20	5
COCCN(C(=O)COC(=O)CCCOc1ccc(OC)cc1)c1c(N)n(Cc2ccccc2)c(=O)[nH]c1=O	1	-3	1	3	0
O=C(Nc1ccc(N2CCCC2)cc1)c1cccc(-c2cc3ccccc3oc2=O)c1	6	-15	-13	10	-7
CCN(CC)c1ccc(N=Cc2ccccc2[N+](=O)[O-])cc1	+	177*	4	13	4
C#CCOCCOCCOCCNc1nc(N2CCN(C(=O)CCCCCCCCCCNC(=O)[C@H](CCCCN)n3cc(C[C@@H](C)CC)nn3)CC2)nc(N2CCN(C(=O)CCCCCCCCCCNC(=O)[C@H](CCCN=C(N)N)n3cc(C[C@@H](C)CC)nn3)CC2)n1	70*	10	-5	66*	-7
CCOC(=O)c1cnc(-n2cc(C)cn2)nc1NCc1ccc2c(c1)OCO2	6	19	0	58*	0
Cc1nn(-c2ccccc2)c2nc(C(F)F)cc(C(F)F)c12	8	.	6	-4	7
O=C(CCCOc1ccccc1)NN1C(=O)NC2(CCCCC2)C1=O	-10	-5	1	5	6
CCOC(=O)C1(CCOc2ccccc2)CCN(C(=O)CCSC)CC1	37*	-1	1	7	3
O=C(O)c1ccc(/C=N/NC(=O)c2ccc(CN3c4cccc5cccc(c45)S3(=O)=O)cc2)cc1	-3	2	-25	-41	-12
SMILES	ZTA counter	EBNA-1 inh	LYPLA1 counter	PREPL inhibitor	LYPLA2 counter
O=S(=O)(c1ccc(NC(=S)N2CCN(c3ccc(O)cc3)CC2)cc1)N1CCOCC1	5	-11	1	-4	35*
CC1(c2ccccc2Cl)NC(=O)N(CC(=O)Nc2ccc(N3CCCCC3)cc2)C1=O (stereo not drawn)	-12	-13	-3	0	-4
CC(NC(=O)CCNC(=O)c1ccc(Br)cc1)c1ccc(-n2ccnc2)cc1 (stereo not drawn)	0	-1	3	0	3
O=S(=O)(c1ccc(-c2n[nH]c(=S)o2)cc1)N1CCCCC1	-4	-9	1	2	1
COc1ccccc1Oc1c(C)oc2c(CN3CCN(CCO)CC3)c(O)ccc2c1=O	-7	0	55*	25	46*
CCN(CC)c1ccc(N=Cc2ccc([N+](=O)[O-])o2)cc1	+	+	-3	22	6
O=C(O)c1cccnc1SCc1cn2cc(Cl)ccc2n1	-1	-1	0	11	5
N#C/C(=C(/O)c1cccs1)c1nc2ccccc2[nH]1	10	-5	6	77*	2
CC(CSc1nnnn1-c1ccccc1)Cn1c(N2CCCC2)nc2c1c(=O)[nH]c(=O)n2C (stereo not drawn)	-2	-10	-2	46*	-2
Cn1c(=O)c2c(ncn2CCC(=O)N/N=C/c2ccccc2)n(C)c1=O	-2	6	2	15	1
C#CCOCCOCCOCCNc1nc(N2CCN(C(=O)CCCCCCCCCCNC(=O)[C@H](CCCN=C(N)N)n3cc(C[C@@H](C)CC)nn3)CC2)nc(N2CCN(C(=O)CCCCCCCCCCNC(=O)[C@@H]([C@H](C)CC)n3cc(CCCCCN)nn3)CC2)n1	161*	1	-3	60*	24
COc1ccc(-c2csc(Cc3nnc(N4CCOCC4)n3-c3ccccc3)n2)cc1OC	-8	0	0	8	0
C(=Nc1cccc2c(N=Cc3ccco3)cccc12)c1ccco1	-4	6	4	55*	3
CCn1c(N2CCC(Cc3ccccc3)CC2)nc2c1c(=O)[nH]c(=O)n2C	6	1	0	57*	6
O=c1[nH][nH]c2ccccc2c1=O	4	0	-1	-6	-7
CC(C)C[C@H]1COCCS(=O)(=O)N1Cc1cccc(F)c1	-6	7	-4	-4	-1
CNC(=O)c1c(NC(=O)c2ccc(S(=O)(=O)N3CCCC3)cc2)sc2c1CCN(C(C)C)C2	3	3	-2	44*	5
CC(/C=C1\SC(=O)N(CC(=O)Nc2ccc(O)cc2)C1=O)=C\c1ccccc1	7	28*	-7	22	1
c1ccc2c(Nc3nc(N4CCOCC4)c4ccccc4n3)cccc2c1	-4	-5	-5	53*	-4
Cc1csc(CN(C)C(=O)C2CCC(=O)N(CCN(C)C)C2)n1 (stereo not drawn)	-15	-8	-1	-1	-2
CC1CN(C(=O)CCC(=O)NCc2ccc(Cl)cc2)c2ccccc2S1 (stereo not drawn)	-15	3	-2	8	-7

Screening data as filed in PubChem.
